Experiment [1] is described as follows: compounds altering circadian rhythm period length – cell-based, LOPAC library, luminescence reporter (AID 2774; call rule not given here;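 further: values are relative to mean of DMSO wells on each plate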). The following applies: circadian reporter cells, at 7 µM, actives lie on both sides.
The nature of experiment [2]: viability loss with induced miR-34 in A549 – imaging, A549 dox-inducible miR-34, nuclei and caspase counts, primary screen (AID 1347080). The following applies: A549 miR-34 inducible, Hoechst nuclei count, 48 h.
The nature of experiment [3]: compounds altering viability of human ES cells (AID 493140; call rule not given here;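 further: cells exposed to compounds for four days before counting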). Conditions: human embryonic stem cell survival screen; stronger effect = higher value.
Experiment [4] addresses ATP-dependent translocase ABCB1 (Homo sapiens) (UniProt P08183). In words: P-glycoprotein substrate transport blockade – cell-based (AID 377; in the data active means fluorescence slope change above about 50%). Conditions: MDR1-expressing cells, fluorescent substrate accumulation slope; stronger effect = higher value; concentration not given here.
Experiment [5] in a line: P. berghei load reduction in hepatocytes – cell-based, HepG2, luciferase luminescence, HepG2 viability, primary screen (AID 624349; in the data active means parasite load remaining mostly below about 12%, no sharp cut-off; inactive means mostly above about 10%;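 further: 100% = mean of DMSO negative control wells on the same plate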). The following applies: P. berghei liver stage in HepG2, luciferase luminescence, concentration not given here; parasite load remaining: stronger effect = lower value; viability: measured here: HepG2 viability without parasites.
[6] abbreviates: stronger effect = lower value, cell number ratio, induced over uninduced.
Where [7] appears, read: measured here: relative caspase fold change +Dox/-Dox.
Where [8] appears, read: measured here: total cells with miR-34 induction, stronger effect = lower value.
Setting [9] is: measured here: total cells without miR-34 induction.

Where “and” joins values, the source holds several entries; their conditions need not be identical. Identical values can stand only once. Inconclusive results are not listed. Calls of active or inactive are those of the source.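 How the source made its calls, unless noted: active means compounds whose cell count with miR-34 switched on is under 0.7 times the count with it off; inactive means the rest.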

ATP-dependent translocase ABCB1 (Homo sapiens), sequence (P08183 whole entry, looked up): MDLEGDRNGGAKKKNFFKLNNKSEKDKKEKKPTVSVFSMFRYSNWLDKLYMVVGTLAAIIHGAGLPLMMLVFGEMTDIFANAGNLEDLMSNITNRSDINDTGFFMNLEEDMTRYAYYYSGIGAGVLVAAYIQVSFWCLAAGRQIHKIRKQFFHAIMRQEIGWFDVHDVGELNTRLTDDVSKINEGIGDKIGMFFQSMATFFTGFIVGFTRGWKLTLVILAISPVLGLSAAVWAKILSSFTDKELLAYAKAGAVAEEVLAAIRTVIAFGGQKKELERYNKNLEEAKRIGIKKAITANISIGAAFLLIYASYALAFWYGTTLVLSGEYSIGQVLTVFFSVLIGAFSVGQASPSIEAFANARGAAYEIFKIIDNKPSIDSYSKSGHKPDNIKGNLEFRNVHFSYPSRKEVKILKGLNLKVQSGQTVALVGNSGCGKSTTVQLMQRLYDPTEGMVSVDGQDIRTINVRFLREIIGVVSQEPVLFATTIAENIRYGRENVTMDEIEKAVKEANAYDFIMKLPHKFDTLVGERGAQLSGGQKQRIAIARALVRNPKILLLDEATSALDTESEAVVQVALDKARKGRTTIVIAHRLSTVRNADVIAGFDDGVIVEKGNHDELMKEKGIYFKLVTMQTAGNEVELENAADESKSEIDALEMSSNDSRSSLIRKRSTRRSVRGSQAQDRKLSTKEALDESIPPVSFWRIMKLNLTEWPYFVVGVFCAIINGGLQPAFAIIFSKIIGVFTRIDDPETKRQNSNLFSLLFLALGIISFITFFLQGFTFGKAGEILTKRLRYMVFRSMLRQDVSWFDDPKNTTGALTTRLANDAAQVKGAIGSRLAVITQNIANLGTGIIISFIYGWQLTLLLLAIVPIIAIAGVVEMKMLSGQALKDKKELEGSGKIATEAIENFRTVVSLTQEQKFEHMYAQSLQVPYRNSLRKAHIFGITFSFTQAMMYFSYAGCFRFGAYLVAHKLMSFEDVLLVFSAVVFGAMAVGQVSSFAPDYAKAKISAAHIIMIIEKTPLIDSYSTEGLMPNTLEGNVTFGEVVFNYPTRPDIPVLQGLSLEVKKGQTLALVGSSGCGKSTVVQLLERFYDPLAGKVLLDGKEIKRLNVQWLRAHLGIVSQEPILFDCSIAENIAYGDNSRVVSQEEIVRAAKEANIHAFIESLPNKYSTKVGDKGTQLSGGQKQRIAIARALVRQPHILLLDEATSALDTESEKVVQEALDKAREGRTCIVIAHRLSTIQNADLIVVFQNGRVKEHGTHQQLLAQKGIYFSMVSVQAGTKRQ

As to `CCSC(N)=Nc1ccc(C(F)(F)F)cc1`, the period change in experiment [1] is 0.125 h (inactive). For the same molecule, the fold change in experiment [2] (setting [6]) was 1.02 (inactive); in experiment [2] (setting [7]), 0.833. Moreover, the values for the cell count in experiment [2] (setting [8]) and in experiment [2] (setting [9]) were 5930 and 5830, respectively.

For `CCCCCCCCCCCCCC(=O)N[C@H](C)[C@@H](O)c1ccccc1`, the survival in experiment [3] is 87.5 (inactive). Also, the fold change in experiment [2] (setting [6]) was 1.02 (inactive); in experiment [2] (setting [7]), 1.49 and 1.71. Also, the cell count in experiment [2] (setting [8]) is 5830 and 6030; in experiment [2] (setting [9]) it was 5700 and 5920.

For `COc1c(O)cc2c(c1O)C1OC(CO)C(O)C(O)C1OC2=O` (stereo unspecified), in experiment [4], the fluorescence slope change is 18.9% (inactive). Further, the survival in experiment [3] was 2.17 (inactive). Further, the parasite load remaining in experiment [5] is 89.5% (inactive). Further, the viability – broadly, a read-out of living cells in per cent, often relative to untreated cells – in experiment [5] worked out at 106%. The fold change was 0.91 (inactive) in experiment [2] (setting [6]) and 1.19 in experiment [2] (setting [7]). The cell count is 9380 in experiment [2] (setting [8]) and 10300 in experiment [2] (setting [9]).

In the case of `CCCCC/C=C\C[C@@H](O)/C=C/C=C/C=C\[C@@H](O)CCCC(=O)O`, the survival in experiment [3] was 102 (inactive). The fold change in experiment [2] (setting [6]) is 0.993 (inactive); in experiment [2] (setting [7]), 1.34. The results for the cell count in experiment [2] (setting [8]) and in experiment [2] (setting [9]) were 6200 and 6240, respectively.

On to `COc1c(O[C@@H]2O[C@H](CO)[C@@H](O)[C@H](O)[C@H]2O)cc2c(c1OC)-c1ccc(SC)c(=O)cc1C(NC(C)=O)CC2` (stereo partly specified), for which, in experiment [4], the fluorescence slope change is 56.6% (active). In addition, the survival in experiment [3] was 8.17 (inactive). In experiment [5], the parasite load remaining was 68.6% (inactive) and 75.2% (inactive). The viability in experiment [5] was 120% and 78%. The fold change in experiment [2] (setting [6]) was 0.892 (inactive); in experiment [2] (setting [7]), 1.15. In addition, the figures for the cell count in experiment [2] (setting [8]) and in experiment [2] (setting [9]) were 8970 and 10100, respectively.

Regarding `CCCCCC(=O)CC[C@@H]1[C@@H](C/C=C\CCCC(=O)O)[C@@H](O)C[C@H]1O`, the survival in experiment [3] was 82.4 (inactive). For the same molecule, the fold change in experiment [2] (setting [6]) was 0.925 (inactive); in experiment [2] (setting [7]), 1.4. The cell count in experiment [2] (setting [8]) worked out at 5510; in experiment [2] (setting [9]), 5950.

As for `CCCCCC(=O)/C=C/[C@@H]1[C@@H](C/C=C\CCCC(=O)O)[C@@H](O)C[C@H]1O`, the survival in experiment [3] was 66.1 (inactive). Moreover, the fold change in experiment [2] (setting [6]) was 1.04 (inactive); in experiment [2] (setting [7]), 1.11. The cell count in experiment [2] (setting [8]) turned out to be 6170; in experiment [2] (setting [9]), 5940.

Consider `CCCCCCCC/C=C\CCCCCCCCOC[C@H](COP(=O)([O-])OCC[N+](C)(C)C)OC(C)=O`, for which the survival in experiment [3] was 95.4 (inactive). The figures for the fold change in experiment [2] (setting [6]) and in experiment [2] (setting [7]) were 0.905 (inactive) and 1.27, respectively. The figures for the cell count in experiment [2] (setting [8]) and in experiment [2] (setting [9]) were 6070 and 6700, respectively.

`CCCCC[C@H](O)/C=C/[C@@H]1[C@@H](CCCCCCC(=O)O)[C@@H](O)C[C@H]1O`: in experiment [3], the survival was 96.8 (inactive). The fold change was 0.91 (inactive) and 0.991 (inactive) in experiment [2] (setting [6]); 1.19 and 1.15 in experiment [2] (setting [7]). Moreover, the cell count in experiment [2] (setting [8]) was 5960 and 6030; in experiment [2] (setting [9]), 6550 and 6090.

Take `C=C1C(c2ccc(C)cc2)=CCc2cc(C)cc(C)c21`: the survival in experiment [3] was 98.5 (inactive). For the same molecule, the values for the fold change in experiment [2] (setting [6]) and in experiment [2] (setting [7]) were 0.866 (inactive) and 0.886, respectively. The cell count in experiment [2] (setting [8]) amounted to 1920; in experiment [2] (setting [9]), 2210.

Consider `COc1ccc2c(OC)c3ccoc3nc2c1OC`, for which the fluorescence slope change in experiment [4] was 16.3% (inactive). Besides, the survival in experiment [3] was 3.67 (inactive). Moreover, in experiment [5], the parasite load remaining was 157% (inactive). The viability in experiment [5] was 95.8%. For the same molecule, the fold change in experiment [2] (setting [6]) is 0.86 (inactive); in experiment [2] (setting [7]), 1.16. Moreover, the results for the cell count in experiment [2] (setting [8]) and in experiment [2] (setting [9]) were 8660 and 10100, respectively.

As to `CCCCCCCCCCCCCCC[C@@H](O)[C@H](CO)NC(C)=O`, the survival in experiment [3] was 81.5 (inactive). Moreover, the fold change in experiment [2] (setting [6]) is 1.08 (inactive); in experiment [2] (setting [7]), 1. Also, the cell count was determined as 5490 in experiment [2] (setting [8]) and 5090 in experiment [2] (setting [9]).

As for `O[C@@H]1[C@@H](O)C=C2CCN3Cc4cc5c(cc4[C@H]1C23)OCO5` (stereo partly specified), the fluorescence slope change in experiment [4] is 10.1% (inactive). The survival in experiment [3] was 0.583 (inactive). For the same molecule, the parasite load remaining in experiment [5] is -0.065% (active). The viability in experiment [5] is 101%. For the same molecule, the fold change was 0.89 (inactive) in experiment [2] (setting [6]) and 1.09 in experiment [2] (setting [7]). For the same molecule, the cell count worked out at 2250 in experiment [2] (setting [8]) and 2530 in experiment [2] (setting [9]).

With `C=C1CC[C@H](O)C/C1=C/C=C1\CCC[C@]2(C)[C@@H]([C@H](C)CC[C@@H](O)C(C)(C)O)CC[C@@H]12`, the survival in experiment [3] is 80.4 (inactive). The fold change was 1.03 (inactive) in experiment [2] (setting [6]) and 1.15 in experiment [2] (setting [7]). Also, the cell count in experiment [2] (setting [8]) was 5660; in experiment [2] (setting [9]) it was 5500.

`CCCCCCCCCCCCCCCCOCC(CO)OC` (stereo unspecified): the survival in experiment [3] was 85.4 (inactive). Also, the values for the fold change in experiment [2] (setting [6]) and in experiment [2] (setting [7]) were 1.02 (inactive) and 1.45, respectively. Moreover, the results for the cell count in experiment [2] (setting [8]) and in experiment [2] (setting [9]) were 5930 and 5790, respectively.

`O=C(O)CCC/C=C\C[C@H]1C(=O)C[C@@H](O)[C@@H]1/C=C/[C@@H](O)CCc1ccccc1`: the survival in experiment [3] was 102 (inactive). Besides, the fold change in experiment [2] (setting [6]) was 0.93 (inactive) and 0.922 (inactive); in experiment [2] (setting [7]), 1.16 and 1.61. In addition, the cell count is 5630 and 5680 in experiment [2] (setting [8]); 6050 and 6160 in experiment [2] (setting [9]).

`CCCCCCCCCCCCCCCCCCOC[C@H](COP(=O)([O-])OCC[N+](C)(C)C)OC(C)=O`: in experiment [3], the survival was 83.4 (inactive). The fold change is 0.968 (inactive) and 1 (inactive) in experiment [2] (setting [6]); 1.1 and 0.859 in experiment [2] (setting [7]). Besides, the cell count is 5740 and 5730 in experiment [2] (setting [8]); 5930 and 5720 in experiment [2] (setting [9]).

With `O=C(O)CCC/C=C\C[C@@H]1[C@@H](/C=C/[C@@H](O)COc2cccc(C(F)(F)F)c2)[C@H](O)C[C@@H]1O`, the survival in experiment [3] was 118 (inactive). Besides, the fold change is 0.964 (inactive) and 1.06 (inactive) in experiment [2] (setting [6]); 2.48 and 1.05 in experiment [2] (setting [7]). Further, the cell count in experiment [2] (setting [8]) is 5470 and 6950; in experiment [2] (setting [9]), 5680 and 6530.

In the case of `CCCCCC(O)/C=C/C=O` (stereo unspecified), the survival in experiment [3] is 101 (inactive). The fold change is 0.954 (inactive) in experiment [2] (setting [6]) and 1.27 in experiment [2] (setting [7]). For the same molecule, the cell count amounted to 5280 in experiment [2] (setting [8]) and 5530 in experiment [2] (setting [9]).

With `c1ccc2c(c1)CCCc1cc(NCCN3CCOCC3)nnc1-2`, the fluorescence slope change in experiment [4] is 77.5% (active). Also, in experiment [3], the survival is 2.75 (inactive). In addition, the parasite load remaining in experiment [5] was 74.6% (inactive) and 80.6% (inactive). In addition, the viability in experiment [5] is 105% and 79%. The fold change in experiment [2] (setting [6]) was 0.801 (inactive); in experiment [2] (setting [7]), 2.12. In addition, the results for the cell count in experiment [2] (setting [8]) and in experiment [2] (setting [9]) were 7290 and 9100, respectively.

For `COC(C)(C)CCCC(C)C/C=C/C(C)=C/C(=O)O` (stereo unspecified), the survival in experiment [3] is 91.1 (inactive). In addition, the fold change in experiment [2] (setting [6]) is 0.916 (inactive); in experiment [2] (setting [7]), 0.969. Besides, the figures for the cell count in experiment [2] (setting [8]) and in experiment [2] (setting [9]) were 5680 and 6210, respectively.

In the case of `C[C@H](CCC(=O)NCC(=O)O)[C@H]1CC[C@H]2[C@@H]3[C@H](O)C[C@@H]4C[C@H](O)CC[C@]4(C)[C@H]3C[C@H](O)[C@]12C`, in experiment [4], the fluorescence slope change is 91% (active). Besides, the survival in experiment [3] was 14.6 (inactive). Moreover, in experiment [5], the parasite load remaining is 142% (inactive) and 80.1% (inactive). Also, the viability in experiment [5] was 103% and 76.4%. Also, the figures for the fold change in experiment [2] (setting [6]) and in experiment [2] (setting [7]) were 0.862 (inactive) and 1.21, respectively. Moreover, the results for the cell count in experiment [2] (setting [8]) and in experiment [2] (setting [9]) were 8770 and 10200, respectively.

In the case of `COC(=O)C1=CO[C@@H](C)[C@H]2CN3CCc4c([nH]c5ccccc45)[C@@H]3C[C@H]12`, in experiment [4], the fluorescence slope change is 76.8% (active). Also, the survival in experiment [3] was 10.5 (inactive). Besides, the parasite load remaining in experiment [5] was 108% (inactive) and 62.6% (inactive). The viability in experiment [5] was 97.4% and 74.1%. The fold change in experiment [2] (setting [6]) is 0.773 (inactive); in experiment [2] (setting [7]) it was 1.63. The cell count in experiment [2] (setting [8]) is 5880; in experiment [2] (setting [9]), 7600.

The values are drawn from PubChem BioAssay.
